“And” between values parts separate entries of the source, which are not always exact repeats. Identical values can stand only once. About 2,000 (36%) of roughly 5,500 compounds were called active. About 18% were inconclusive and are not listed. No stated cut-off is given here; in the data, active means normalized growth mostly below about 0.91 (no sharp cut-off); inconclusive means no clear call, values can overlap the other calls; inactive means mostly above about 0.92. The list shows a part of the results.
Assay: chemical genetic growth profiling, strain panel (AID 1159580);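 further: tested at 20 µM; growth read once vehicle control cultures reached saturation at 30 °C; 1 = growth at the plate median or of vehicle wells; lower values mean less growth of the strain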
Conditions: S. cerevisiae deletion strains, growth OD

Measured: normalized growth

CN[C@@H]1C(OC2[C@H](O[C@H]3[C@H](O)[C@@H](O)[C@H](N=C(N)N)[C@@H](O)[C@@H]3N=C(N)N)OC(C)[C@]2(O)CO)OC(CO)C(O)C1O (some centres not stated)
inactive: locus YAL021C, strain ccr4, active compounds read low 1.02 | locus YAL026C, strain drs2, active compounds read low 1.02 | locus YAL030W, strain snc1, active compounds read low 0.997 | locus YBL061C, strain skt5, active compounds read low 0.996 | locus YBR009C, strain hhf1, active compounds read low 1.01 | locus YBR021W, strain FUR4, active compounds read low 0.988 | locus YBR023C, strain chs3, active compounds read low 1.01 | locus YBR171W, strain sec66, active compounds read low 0.996 | locus YBR229C, strain ROT2, active compounds read low 0.993 | locus YBR231C, strain swc5, active compounds read low 1.01 | locus YBR279W, strain paf1, active compounds read low 1.01 | locus YCL011C, strain gbp2, active compounds read low 1.05 | locus YCL016C, strain dcc1, active compounds read low 1.02 | locus YCL029C, strain bik1, active compounds read low 0.978 | locus YCL069W, strain vba3, active compounds read low 1.03 | locus YCR088W, strain abp1, active compounds read low 0.994 | locus YDL005C, strain med2, active compounds read low 0.998 | locus YDL035C, strain GPR1, active compounds read low 1.03 | locus YDL040C, strain nat1, active compounds read low 0.999 | locus YDL074C, strain BRE1, active compounds read low 0.989 | locus YDL101C, strain DUN1, active compounds read low 0.979 | locus YDL185W, strain tfp1, active compounds read low 0.984 | locus YDL192W, strain arf1, active compounds read low 0.989 | locus YDR001C, strain nth1, active compounds read low 1.02 | locus YDR069C, strain doa4, active compounds read low 1 | locus YDR101C, strain arx1, active compounds read low 0.992 | locus YDR137W, strain rgp1, active compounds read low 0.998 | locus YDR159W, strain sac3, active compounds read low 0.982 | locus YDR162C, strain NBP2, active compounds read low 1.01 | locus YDR195W, strain ref2 0.942 | locus YDR297W, strain sur2, active compounds read low 1 | locus YDR318W, strain mcm21, active compounds read low 0.98 | locus YDR334W, strain swr1, active compounds read low 1.02 | locus YDR335W, strain msn5, active compounds read low 1.01 | locus YDR388W, active compounds read low 0.975 | locus YDR392W, strain spt3, active compounds read low 1.02 | locus YDR502C, strain sam2, active compounds read low 0.985 | locus YEL003W, strain gim4, active compounds read low 1 | locus YEL037C, strain rad23, active compounds read low 1.01 | locus YEL061C, strain CIN8 (second series), active compounds read low 1.01 | locus YEL061C, strain CIN8, active compounds read low 0.995 | locus YER015W, strain faa2, active compounds read low 1.01 | locus YER016W, strain bim1, active compounds read low 1 | locus YER110C, active compounds read low 0.97 | locus YER111C, strain swi4, active compounds read low 1.01 | locus YER155C, strain BEM2 (second series), active compounds read low 0.994 | locus YER155C, strain BEM2, active compounds read low 0.987 | locus YER167W, strain BCK2, active compounds read low 0.99 | locus YFR010W, strain ubp6, active compounds read low 0.993 | locus YGL078C, strain dbp3, active compounds read low 0.97 | locus YGL086W, strain mad1, active compounds read low 1 | locus YGL167C, strain pmr1, active compounds read low 0.996 | locus YGL173C, strain kem1, active compounds read low 1.02 | locus YGL227W, strain vid30, active compounds read low 0.993 | locus YGL240W, strain doc1, active compounds read low 1.01 | locus YGL248W, strain PDE1, active compounds read low 0.975 | locus YGL253W, strain hxk2, active compounds read low 1.02 | locus YGR135W, strain pre9, active compounds read low 0.956 | locus YGR229C, strain SMI1, active compounds read low 1.02 | locus YGR252W, strain gcn5, active compounds read low 0.943 | locus YHR013C, strain ard1, active compounds read low 1.03 | locus YHR027C, strain rpn1, active compounds read low 1.01 | locus YHR030C, strain SLT2, active compounds read low 0.993 and 1.03 | locus YHR079C, strain IRE1 (second series), active compounds read low 0.98 | locus YHR079C, strain IRE1, active compounds read low 1.03 | locus YHR094C, strain hxt1, active compounds read low 0.972 | locus YHR129C, strain ARP1, active compounds read low 0.998 | locus YHR142W, strain chs7, active compounds read low 1.02 | locus YHR200W, strain rpn10, active compounds read low 0.981 | locus YIL066C, strain RNR3, active compounds read low 0.992 | locus YIL073C, strain SPO22, active compounds read low 0.958 | locus YIL125W, strain kgd1, active compounds read low 0.981 | locus YIR030C, strain dcg1, active compounds read low 0.975 | locus YJL092W, strain hpr5, active compounds read low 0.999 | locus YJL095W, strain BCK1 (second series), active compounds read low 1 | locus YJL095W, strain BCK1, active compounds read low 0.975 and 1.05 | locus YJL115W, strain asf1, active compounds read low 1 | locus YJL129C, strain trk1, active compounds read low 0.981 | locus YJL134W, strain LCB3, active compounds read low 0.99 | locus YJL154C, strain vps35, active compounds read low 1.01 | locus YJL164C, strain tpk1, active compounds read low 1.02 | locus YJL166W, strain qcr8, active compounds read low 1.02 | locus YJL168C, strain set2, active compounds read low 0.973 | locus YJL187C, strain SWE1 (second series), active compounds read low 0.981 | locus YJR043C, strain POL32, active compounds read low 1.04 | locus YJR066W, strain TOR1, active compounds read low 0.975 | locus YJR075W, strain HOC1, active compounds read low 0.985

From PubChem BioAssay AID1159580 (chemical genetic matrix, 2015)
